# Source: PubChem BioAssay (NCI)
# About 83,000 compounds went through this panel and 20% of them were active in at least one assay; those are over-represented in the sample as a whole.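 In brief: 96-well plates, 48 h treatment, single concentration, percent growth endpoint.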 Unmarked numbers belong to inactive results. Activity calls are given as the source filed them. The calls were made as follows: active = growth percent below 10; inactive = the rest.
# Assays:
# Assay in all cases: NCI-60 one-dose screen, 48 h (100 = growth as untreated, 0 = no growth, -100 = all killed)
# Details in all cases: 10 µM unless noted
# HCT-15 colon = system: HCT-15 colon
# HT29 colon = system: HT29 colon
# SNB-75 CNS = system: SNB-75 CNS
# SNB-19 CNS = system: SNB-19 CNS
# U251 CNS = system: U251 CNS
# PC-3 prostate = system: PC-3 prostate
# SK-MEL-5 melanoma = system: SK-MEL-5 melanoma
# UACC-62 melanoma = system: UACC-62 melanoma
# LOX IMVI melanoma = system: LOX IMVI melanoma
# SK-MEL-28 melanoma = system: SK-MEL-28 melanoma
# SK-MEL-2 melanoma = system: SK-MEL-2 melanoma
# EKVX NSCLC = system: EKVX NSCLC
# SN12C renal = system: SN12C renal
# UO-31 renal = system: UO-31 renal
# TK-10 renal = system: TK-10 renal
# ACHN renal = system: ACHN renal
# CAKI-1 renal = system: CAKI-1 renal
# A498 renal = system: A498 renal
# CCRF-CEM leukemia = system: CCRF-CEM leukemia
# MOLT-4 leukemia = system: MOLT-4 leukemia
SMILES,growth (HCT-15 colon),growth (HT29 colon),growth (SNB-75 CNS),growth (SNB-19 CNS),growth (U251 CNS),growth (PC-3 prostate),growth (SK-MEL-5 melanoma),growth (UACC-62 melanoma),growth (LOX IMVI melanoma),growth (SK-MEL-28 melanoma),growth (SK-MEL-2 melanoma),growth (EKVX NSCLC),growth (SN12C renal),growth (UO-31 renal),growth (TK-10 renal),growth (ACHN renal),growth (CAKI-1 renal),growth (A498 renal),growth (CCRF-CEM leukemia),growth (MOLT-4 leukemia)
Cc1cc(C#Cc2ccc(C(C)(C)C)cc2)ccc1-n1c(/C=C/c2c(Cl)cccc2Cl)nc2ccccc2c1=O,90.9%,93.2%,82%,105%,93.9%,80.8%,106%,101%,87.3%,126%,120%,89.9%,104%,77.2%,99.1%,96.2%,83.9%,104%,95.9%,86.9%
COc1ccc2nc(-c3ccc(-c4noc(-c5ccc(Cl)cc5)n4)cc3)[nH]c2c1,75.8%,82%,31.8%,95.6%,78.2%,67.1%,78.8%,58.3%,57.3%,79.7%,100%,91.2%,77.7%,55.8%,120%,77.9%,92.1%,90.7%,57%,79%
NS(=O)(=O)c1ccc(CCn2c(SCC(=O)N/N=C/c3cccnc3)nc3ccccc3c2=O)cc1,83%,109%,90.8%,100%,87.7%,83.8%,79.5%,84.5%,85%,101%,92%,96%,110%,83.6%,109%,102%,95.6%,85.5%,60.3%,68.8%
Cc1ccc(C(=O)CC(=O)C(F)(F)C(F)(F)C(F)(F)F)s1,105%,110%,96%,104%,108%,92.8%,106%,96.6%,104%,110%,113%,94.6%,96.4%,74.9%,118%,110%,99.2%,112%,103%,109%
O=C(NCCN1CCCC1)n1cc(-c2ccncc2)c(-c2cc(O)cc(Cl)c2)n1,88.6%,90.1%,110%,98.5%,82.9%,103%,62.9%,34.6%,79.7%,36.7%,90.8%,119%,82.5%,100%,78.6%,82.2%,109%,103%,85.7%,82.7%
CCC1=CC2CN(C1)Cc1c([nH]c3ccccc13)[C@@](C(=O)OC)(c1cc3c(cc1OC)N(C)[C@H]1[C@@](O)(C(=O)OC)[C@H](OC(C)=O)[C@]4(CC)C=CCN5CC[C@]31[C@@H]54)C2 (stereo not given in full),21.5%,2.55% (active),-5.65% (active),53.6%,11%,34.5%,-46.9% (active),43.6%,20%,62.1%,5.95% (active),68.6%,36.9%,51.5%,41.2%,34.1%,44.3%,-14.6% (active),19.1%,6.56% (active)
CC(C)(C)[Si](C)(C)OC1[C@@H](CNC(N)=O)O[C@@H](n2cnc3c(NC(=O)Nc4ccccc4)ncnc32)[C@H]1O[Si](C)(C)C(C)(C)C (stereo not given in full),48.3%,-7.1% (active),73.9%,88.4%,62.2%,17%,76.9%,83.3%,32.3%,92.7%,80.9%,59.7%,-33.7% (active),40.9%,84.5%,40.2%,92.2%,81%,47.9%,23.5%
CCOC(=O)c1ccc2c(c1)nc(-c1ccc(Cl)cc1)n2-c1cc(C(C)(C)C)[nH]n1,20.2%,18.5%,18.2%,48%,33.6%,48.7%,0.494% (active),25.5%,27.8%,36.2%,38.7%,47.6%,60.5%,36.3%,84.9%,35.8%,25.5%,45.3%,22.3%,9.68% (active)
O=C(CCl)Nc1ccc2c(c1)C(=O)c1ccccc1C2=O,-38.8% (active),-63.6% (active),41.7%,36.9%,-56.3% (active),-12.6% (active),-82.8% (active),-54.9% (active),-81% (active),35.4%,19.1%,57%,-21.3% (active),46.6%,-27.9% (active),-67.8% (active),0.23% (active),44%,-46.2% (active),-29.1% (active)
CCN(CC)c1cc(C)c(Cc2c(OC)ccc3ccccc23)cc1C,97.8%,73.7%,91.1%,93.2%,94.9%,83.9%,99.4%,79.8%,94.9%,100%,94.4%,93.4%,91.2%,73.1%,95.6%,99.4%,93.1%,96.6%,102%,79.7%
COc1cccc(-c2nc3sccn3c2-c2ccnc(NCCN3CCCN(C)S3(=O)=O)n2)c1,68%,50.6%,62.5%,123%,99.9%,87.2%,84.1%,15.2%,45.2%,53%,97.1%,103%,64.7%,73.4%,120%,54%,50.7%,98.1%,63.3%,82.8%
COc1ccc(C2NC(=O)c3cc4c(cc3N2)OCO4)cc1 (stereo not given),12.5%,5.16% (active),5.9% (active),34%,17.2%,27.9%,11.9%,25.3%,39.9%,39.8%,10.5%,58.1%,31.6%,67.3%,52.8%,46.3%,55.2%,8.76% (active),14.8%,16.5%
CS(=O)(=O)c1ccc(C(=O)N/N=C/c2ccc3c(c2)OCO3)cc1,100%,88.9%,94.4%,98.5%,92.3%,92%,106%,98%,96.5%,114%,89.1%,100%,99.2%,96.3%,106%,105%,93%,94.6%,87%,70.8%
